High-throughput results as filed in PubChem.
Only some compounds are listed: those with a hit (about 0.92% of all), similar ones and a draw of the others.
RECQ1 inh-1: blocks DNA unwinding by human RECQ1; RECQ1 DNA unwinding, red fluorescence kinetic read; P46063; actives 0.54% (n = 240,000); Potency, µM (highest dose often 57.3 µM), usual class: inhibitors; also: nearly all actives have a fitted effect of over 30% in size
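RECQ1T1 50 nM; forked duplex (20 bp + 30-nt ss tails) 200 nM, ATP 2 mM final; pH 8.0, 2 mM MgCl2, 2.5 ug/ml poly(dI-dC); 15 min compound preincubation; discontinuous kinetic read over 2 h at RT.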
APE1 inh: APE1 (human) endonuclease inhibition | P27695 | recombinant APE1, TAMRA/BHQ-2 abasic DNA cleavage fluorescence | Potency, µM (doses to about 65.8 µM), hits mostly inhibitors | actives 0.35% (n = 350,000) | AID 2517; also: nearly all actives have a fitted effect of over 55% in size
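0.75 nM APE1 + cpd, 15 min RT; start w/ 50 nM TAMRA/BHQ-2 THF-abasic dsDNA; kinetic fluor 525/598 nm ×3 reads @60 s; Δ(read3−read1); normalized to DMSO and NSC13755 control wells.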
L3MBTL1 block: L3MBTL1 (human) inhibition | actives 0.66% (n = 230,000) | Potency, µM (top dose mostly 57.1 µM), actives largely listed as inhibitors | AlphaScreen L3MBTL1–H3K9me1 peptide binding; also: nearly all actives have a fitted effect of over 60% in size
Target sequence (Q9Y468 whole entry, looked up): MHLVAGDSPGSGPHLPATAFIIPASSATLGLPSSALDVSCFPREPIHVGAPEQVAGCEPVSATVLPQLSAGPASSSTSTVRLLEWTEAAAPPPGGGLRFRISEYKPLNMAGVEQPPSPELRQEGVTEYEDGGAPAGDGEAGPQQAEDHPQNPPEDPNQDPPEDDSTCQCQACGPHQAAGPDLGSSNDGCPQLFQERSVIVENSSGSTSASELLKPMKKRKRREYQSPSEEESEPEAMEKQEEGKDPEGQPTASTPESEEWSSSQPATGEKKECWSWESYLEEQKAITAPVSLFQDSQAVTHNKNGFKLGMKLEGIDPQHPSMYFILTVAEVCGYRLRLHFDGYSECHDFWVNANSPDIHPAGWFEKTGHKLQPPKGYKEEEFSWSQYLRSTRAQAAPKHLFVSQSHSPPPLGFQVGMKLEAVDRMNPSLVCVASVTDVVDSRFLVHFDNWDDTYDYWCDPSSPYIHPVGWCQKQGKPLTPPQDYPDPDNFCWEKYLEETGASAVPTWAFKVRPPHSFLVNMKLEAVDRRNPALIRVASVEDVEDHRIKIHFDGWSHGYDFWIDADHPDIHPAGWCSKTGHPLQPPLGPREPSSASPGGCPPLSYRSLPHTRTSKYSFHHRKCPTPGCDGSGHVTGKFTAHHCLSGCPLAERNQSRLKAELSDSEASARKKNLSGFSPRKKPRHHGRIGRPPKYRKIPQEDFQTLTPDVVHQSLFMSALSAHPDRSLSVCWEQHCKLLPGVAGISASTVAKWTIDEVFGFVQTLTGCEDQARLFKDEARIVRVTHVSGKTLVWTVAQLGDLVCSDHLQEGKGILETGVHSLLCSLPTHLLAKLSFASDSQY
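Displacement of a biotinylated histone H3(1-15) peptide monomethylated at Lys9 (75 nM) from L3MBTL1 (50 nM) was measured by AlphaScreen after a 30 min room-temperature compound incubation; cefsulodin titration served as intraplate control.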
BLM inh: Bloom syndrome helicase (human) inhibition; P54132; recombinant BLM DNA unwinding, fluorescence dequenching; Potency, µM (top dose mostly 56.1 µM), actives largely listed as inhibitors; actives 0.2% (n = 350,000); AID 2528; also: nearly all actives have a fitted effect of over 35% in size
WRN inhibitor: blocks human WRN helicase; Q14191; actives 0.46% (n = 360,000); Potency, µM (doses to about 114 µM), usual class: inhibitors; WRN helicase unwinding, fluorescent forked duplex, kinetic; also: nearly all actives have a fitted effect of over 55% in size
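WRN at 20 nM final preincubated with compound 15 min at room temperature; reaction started with 100 nM fluorophore/quencher forked duplex oligonucleotide and 2 mM ATP final. Unwinding followed kinetically by red fluorescence (ex 525, em 598 nm).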
RECQ1 inh conf: confirmation of human RECQ1 helicase inhibitors. shares compounds with RECQ1 inh-1. actives 28% (n = 610). RECQ1 helicase DNA unwinding, fluorescence. Potency, µM (top dose mostly 229 µM), hits mostly inhibitors. AID 2708; also: nearly all actives have a fitted effect of over 45% in size
ADP FP counter: ADP displacement flagged in RECQ1 inhibitor counter-screen; actives 27% (n = 530); Potency, µM (series often up to 228 µM), most hits filed as inhibitors; ADP fluorescence polarization displacement counterscreen; shares compounds with RECQ1 inh-1; AID 2711; also: nearly all actives have a fitted effect of over 45% in size
RECQ1 inh-2: confirmation of human RECQ1 helicase inhibitors | Potency, µM (titrated, usually from 119 µM), usual class: inhibitors | AID 504841 | recombinant RECQ1 DNA unwinding, red fluorescence | shares compounds with RECQ1 inh-1 | actives 15% (n = 1,100); also: nearly all actives have a fitted effect of over 50% in size
Numbers stand for hits; 0 = inactive; ? = inconclusive; - = no result given; [ ] = remark or other dose. Calls follow the shape of the dose curve; as a rule, active = well fitted curve in the direction sought with a large enough effect; inconclusive = small, poorly fitted or top-dose-only effect, or another doubt; inactive = no such curve, though single readings can be large; an effect the other way counts as inactive or inconclusive.

SMILES | RECQ1 inh-1 | APE1 inh | L3MBTL1 block | BLM inh | WRN inhibitor | RECQ1 inh-2 | others
Cc1cnc(CNc2ncnc3ccc(-c4ccc5c(c4)OCO5)cc23)cn1 | 20µM | 0 | - | 0 | - | ?
COCCCNC(=O)CSc1ccsc1[N+](=O)[O-] | 0 | 0 | 0 | 0 | 0[11.6 µM] | -
COC(=O)c1sc2ccccc2c1NC(=O)c1ccc(S(=O)(=O)N2CCCCC2C)cc1 (stereo unspecified) | 0 | 0 | 0 | 0 | 0 | - | RECQ1 inh conf=0;ADP FP counter=0
O=C(O)COc1ccc2c(c1)O/C(=C\c1cccs1)C2=O | 0 | 0 | - | 0 | 0 | -
CCOC(=O)Cc1cc(=O)c2c(=O)n(-c3ccccc3)[nH]c2[nH]1 | ? | 0 | ? | 0 | 0 | 0
COc1ccc2ccccc2c1C=NN1CCCCC1 | - | - | - | - | 0 | -
O=C(Nc1cccc2cccnc12)c1cccc2ccccc12 | 0 | 0 | - | 0 | 0 | -
Cc1cc(N2CCN(c3nc(-c4ccccc4)cs3)CC2)c2ccccc2n1 | 8.9µM | 0 | 0 | 0 | 0 | 0 | RECQ1 inh conf=0;ADP FP counter=0
NS(=O)(=O)c1ccc(CCNC(=O)CSc2nc3ccsc3c(=O)n2CCCCCC(=O)O)cc1 | 0 | 0 | - | 0 | 0 | - | RECQ1 inh conf=0;ADP FP counter=0
CCOc1ccc(-c2nc(SCC(=O)c3ccccc3)n[nH]2)cc1 | - | - | - | 0 | - | -
COc1cc(Cl)c(C)cc1NC(=O)CSCC#N | 0 | 0 | 0 | 0 | 0 | -
CC1(COc2ccc(C[C@H]3SC(=O)NC3=O)cc2)CCCCC1 | 0 | 0 | - | 0 | - | -
COCCn1c(C)cc(C(=O)COC(=O)c2ccc(NC(=O)CC#N)cc2)c1C | 32µM | 0 | - | 0 | 0 | 0
COc1ccccc1-c1csc(N2CCC(C(N)=O)CC2)n1 | - | 0 | - | - | - | -
O=C(C[C@@H]1C/C=C\C[C@H](NC(=O)OCC2c3ccccc3-c3ccccc32)C(=O)OC[C@@H]2CCCN2C1=O)N[C@@H](CO)Cc1ccccc1 | - | 0 | 0 | - | 0 | -
O=C(NCc1ccco1)C(=O)NCC1OCCN1S(=O)(=O)c1cc(F)ccc1F (stereo unspecified) | 18µM | ? | - | 0 | 0 | - | RECQ1 inh conf=0;ADP FP counter=0
Cc1noc(C)c1S(=O)(=O)N(CC(=O)NCCc1ccc(Cl)cc1)c1ccc(C(C)C)cc1 | - | - | - | 0 | - | -
COc1ccc2cc(-c3[nH]ncc3CN3CCCN(c4ccccc4)CC3)ccc2c1 | ? | 0 | 0 | 0 | 0 | 0
O=C(NCCc1ccccc1)c1ccc(CSc2nc3ccncc3n2Cc2ccccc2F)cc1 | - | - | - | 0 | - | -
COc1cc(NC(=O)c2cccs2)c(C(=O)OCC(=O)NCc2ccco2)cc1OC | 8.91µM | ? | - | ? | ? | ? | RECQ1 inh conf=28.2µM;ADP FP counter=?
COc1ccc(OC)c(Nc2nc(NCCCN(C)C)nc(N)c2[N+](=O)[O-])c1 | ? | ? | 0 | ? | 35µM | ?
COCCn1c(C)cc(C(=O)COC(=O)c2ccc(S(=O)(=O)N(C)C)cc2)c1C | - | 0 | 0 | - | 0 | -
COc1ccc(CCN2CC(C(=O)NC3CCCCC3)CC2=O)cc1OC (stereo unspecified) | 40µM | ? | - | 0 | 0 | ?
COc1ccc(C2=Nn3c(nnc3-c3ccccc3C(F)(F)F)SC2)cc1OC | - | 0 | - | - | - | -
CSCC[C@H](N)C(=O)N[C@@H](CCC(=O)O)C(=O)N[C@H](C(=O)NCC(=O)N[C@@H](Cc1c[nH]c2ccccc12)C(=O)N[C@@H](Cc1ccc(O)cc1)C(=O)N[C@@H](CCCNC(=N)N)C(=O)N[C@@H](CO)C(=O)N1CCC[C@H]1C(=O)N[C@@H](Cc1ccccc1)C(=O)N[C@@H](CO)C(=O)N[C@@H](CCCNC(=N)N)C(=O)N[C@H](C(=O)N[C@H](C(=O)N[C@@H](Cc1cnc[nH]1)C(=O)N[C@@H](CC(C)C)C(=O)N[C@@H](Cc1ccc(O)cc1)C(=O)N[C@@H](CCCNC(=N)N)C(=O)N[C@@H](CC(N)=O)C(=O)NCC(=O)N[C@@H](CCCCN)C(=O)O)C(C)C)C(C)C)C(C)C | 0 | 0 | - | 0 | - | -
SMILES | RECQ1 inh-1 | APE1 inh | L3MBTL1 block | BLM inh | WRN inhibitor | RECQ1 inh-2 | others
CCOC(=O)C1CN(S(=O)(=O)c2cccc(C(F)(F)F)c2)c2cc(CC(=O)OC)ccc2O1 (stereo unspecified) | 40µM | 0 | 0 | 0 | 0 | 0
CCOCCCNC(=O)C(c1ccc(OC)cc1)N(Cc1cccs1)C(=O)c1ccc(NC(C)=O)cc1 (stereo unspecified) | - | - | - | 0 | - | -
CSCC[C@H](NC(=O)CN)C(=O)N[C@@H](CC(=O)O)C(=O)N[C@@H](CO)C(=O)N[C@@H](CC(C)C)C(=O)N[C@@H](C)C(=O)N[C@@H](Cc1ccccc1)C(=O)N[C@@H](CO)C(=O)NCC(=O)NCC(=O)N[C@@H](CC(C)C)C(N)=O | 0 | 0 | - | 0 | - | -
Cc1cc2nnc(SCC(=O)Nc3ccc(F)c(Cl)c3)n2c2ccccc12 | - | - | - | 0 | - | -
O=C(COc1ccc(Br)cc1Cl)c1ccc[nH]1 | 0 | 0 | ? | 0 | 0 | -
COC(=O)c1sc2ccccc2c1NC(=O)c1ccc(S(=O)(=O)N2CCCCC2)cc1 | 0 | 0 | 0 | 0 | 0 | -
O=C(COC(=O)C1CCN(S(=O)(=O)c2cccs2)CC1)c1ccc2c(c1)OCCO2 | 0 | 0 | 0 | 0 | 0 | -
C/C(=N\NC(=O)CSCc1ccc([N+](=O)[O-])cc1)c1cccc(Br)c1 | 1µM | 0 | 0 | 0 | 0 | - | RECQ1 inh conf=0
O=C(NCc1ccccn1)c1ccc(-c2ccccc2)cc1 | 0 | 0 | 0 | 0 | 0 | -
O=C(COc1cccnc1[N+](=O)[O-])c1ccc(Cl)s1 | ? | ? | ? | 0 | ? | ?
COc1ccc2cc(C)c3nnc(SCC(=O)Nc4cc(OC)c(OC)cc4C(=O)O)n3c2c1 | 0 | 0 | 0 | 0 | 0 | - | RECQ1 inh conf=0;ADP FP counter=0
COC(=O)/C(=C\c1ccc([N+](=O)[O-])o1)NC(=O)c1ccccc1 | 0 | 0 | - | 0 | 0 | -
CO[C@H]1COC(=O)CCC[C@H](C)[C@@H](OC)COC(=O)C/C=C\[C@@H]1C | 0[11.5 µM] | 0[12.4 µM] | - | 0[12.4 µM] | - | -
CCCCCCc1nc2ccccc2c(=O)n1NC(=O)c1c(O)c2cccc3c2n(c1=O)CCC3 | 0 | 0 | - | 0 | - | - | RECQ1 inh conf=0;ADP FP counter=0
CC1Cc2cc(S(=O)(=O)NCCc3ccc(Cl)cc3)ccc2N1C(=O)C1CCC1 (stereo unspecified) | - | - | - | 0 | - | -
COc1ccc(-c2cc(C(=O)NCc3ccc(F)cc3)c3c(-c4ccc(F)cc4)[nH]nc3n2)cc1OC | - | - | - | 0 | - | -
Cc1ccc(CN2C(=O)N/C(=C/c3ccc4c(c3)n(C)c(=O)n4C)C2=O)cc1 | 0 | 0 | - | 0 | - | -
CCOC(=O)C1=C(C)N(c2ccc(OCC)cc2)C(=O)/C1=C\c1ccco1 | 0 | 0 | - | 0 | 0 | -
ClC1=C(Cl)C(Cl)(Cl)C(Cl)=C1Cl | 0 | 0 | - | - | - | -
Nc1nc2[nH]cc(CCc3ccc(C(=O)NC(CCC(=O)O)C(=O)O)cc3)c2c(=O)[nH]1 (stereo unspecified) | - | - | - | 0 | - | -
